Laboratory results: PubChem BioAssay (NCATS)
Values without a mark were called inactive. Records with an inconclusive call do not appear. Calls of active or inactive are those of the source. Unless noted, calls come from the whole dose curve; as a rule, active = well fitted curve in either direction with a large enough effect (not every such curve was filed as active); inconclusive = small, poorly fitted or top-dose-only effect, or another doubt; inactive = flat fitted curve, though single readings scatter.

Assays:
[1] = molecular target: Lysosomal acid glucosylceramidase (Homo sapiens) (UniProt P04062); experiment: Glucocerebrosidase-p2 (AID 348; in the data active = potency below about 10 µM; note: potency is the fitted concentration of half-maximal effect); details: purified GBA, blue fluorogenic substrate, 40 min
In short: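 Normal human glucocerebrosidase (0.2 nM) with blue fluorogenic substrate (80 uM final) in citrate/phosphate pH 5.9 with 10mM sodium taurocholate, 0.01% tween-20; 40 min RT, NaOH/glycine stop; fluorescence Ex 365/Em 440; AC50 from a titration from 0.6 nM upwards.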

[2] = AP1 Signaling Pathway (AID 357); details: ME-180 AP-1-bla reporter, EGF-induced, beta-lactamase ratio, 5 h; at 7.69 µM (top of the series) unless noted; note: % is set by controls: 0 for no effect and ±100 for the full control effect
In short: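 ME-180 cells with beta-lactamase reporter under AP-1 response element, stimulated with EC50 EGF; compounds tested in titration series, 5 h at 37 °C. CCF4 substrate added 2.5 h at room temperature; 460/530 nm emission ratio gave %activity and AC50.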

[3] = molecular target: Cytochrome P450 1A2 (Homo sapiens) (UniProt P05177); experiment: p450-cyp1a2 (AID 410; calls by dose curve; note: potency is the fitted concentration of half-maximal effect;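 for activity change, negative = inhibition: -100% = full effect of reference inhibitor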); details: recombinant CYP1A2, luciferin-ME demethylation, luminescence; series mostly up to 11.4 µM
In short: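 20nM CYP1A2, 100uM Luciferin-ME (=Km), 100mM KPO4; cpd 10 min RT; +NADPH regen, 60 min RT; stop/detect 20 min; luminescence. Normalized to furafylline 57 uM = full inhibition.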

[4] = NFAT Signaling Pathway (AID 444); details: Jurkat NFAT-bla M1, carbachol, beta-lactamase ratio, 5 h; at 7.69 µM (top of the series) unless noted;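 note: carbachol stimulus at about its EC50 of 1 µM final; % is set by controls: 0 for no effect and ±100 for the full control effect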
In short: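 Jurkat cells carrying an NFAT-driven β-lactamase reporter and co-transfected muscarinic M1 receptor were treated with compound plus carbachol (1 uM final, an EC50 level) for 5 h at 37 °C. CCF4 loading followed for 1 h at RT; 460/530 nm ratio gave %activity.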

[5] = Stat Signaling Pathway (AID 446); details: ME-180 SIE beta-lactamase reporter, IL-6 stimulated, 5 h; at 7.69 µM (top of the series) unless noted;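 note: ME-180 cervical cancer cells given 40 pM IL-6 alongside compound; SIE-controlled beta-lactamase reporter measured as 460/530 nm FRET emission ratio; % is set by controls: 0 for no effect and ±100 for the full control effect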
In short: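 Emission at 460 and 530 nm (excitation 405 nm) reports SIE-controlled beta-lactamase in ME-180 cells. Cells received compound with 40 pM IL-6 for 5 hrs at 37 C; data scaled between 300 pM IL-6 and 125 nM JAK-inhibitor controls.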

[6] = molecular target: Glucocorticoid receptor (Homo sapiens) (UniProt P04150); experiment: GR-GFP Redistribution (AID 450;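 active = compounds whose dose series gives a full or clear partial fitted curve of increased nuclear translocation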; note: potency is the fitted concentration of half-maximal effect); details: U2OS GR-GFP nuclear translocation, laser cytometry, 2 h
[7] = molecular target: Glucocorticoid receptor (Homo sapiens) (UniProt P04150); experiment: GR-EFC Redistribution (AID 451; calls by dose curve; note: potency is the fitted concentration of half-maximal effect); details: CHO-K1 GR-EFC translocation, beta-gal luminescence, 2 h
In short: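 CHO-K1 cells stably expressing nuclear-localized β-gal enzyme acceptor and GR fused C-terminally to the enzyme donor fragment; ligand-driven nuclear translocation restores β-gal by complementation. Compounds titrated up to 46 uM final, 2 h at 37 °C; luminescence read.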

[8] = molecular target: Mitogen-activated protein kinase 10 (Mus musculus) (UniProt Q61831); experiment: JNK3 AlphaScreen Assay (AID 530); details: JNK3 lysate, c-Jun phosphorylation; series mostly up to 11.4 µM;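 note: kinase came from lysate of stimulated human HepG2 cells; signal reports phosphorylation of biotinylated GST-cJun 1-79 at Ser73 with 10 µM ATP; % is set by controls: 0 for no effect and ±100 for the full control effect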
In short: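 Biotinylated GST-cJun(1-79) served as substrate for JNK3 in HepG2 lysates stimulated with IL-1beta and TNF-alpha. ATP was 10 uM final, pH 7.6. Ser73 phosphorylation was quantified by AlphaScreen (680 nm excitation).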

[9] = molecular target: 3',5'-cyclic-AMP phosphodiesterase 4B (Homo sapiens) (UniProt Q07343); experiment: qHTS Assay for Inhibitors of PDE-IV (AID 607; active = well fitted activation curve with a large enough effect in the main read-out, with a control signal flat, not every such curve was filed as active; note: % of control where 0% means no effect); details: HEK293 ACTOne CNG channel cells, membrane potential fluorescence; series mostly up to 22.9 µM
In short: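 The readout is membrane depolarisation from a cAMP-sensing CNG channel, detected with a potential dye at ex 535/em 590. Cells were HEK293-derived (endogenous PDE-IV) at 1000 cells/well, titrated up to 22.9 uM final.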

[10] = qHTS Assay for Identification of Small Molecule Agonists for Hypoxia Response Element Signaling Pathway (AID 914; active = well fitted activation curve with a large enough effect in the signal ratio, with a control signal flat, not every such curve was filed as active; the % refers to the signal ratio; note: % of control where 0% means no effect); details: ME-180 HRE-bla reporter, beta-lactamase ratio, CoCl2, 17 h; activation: stronger effect = higher value
In short: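 ME-180 cells carrying an HRE-driven beta-lactamase reporter were treated with compounds in a titration series plus an EC50 level of CoCl2 for 17 h at 37 degrees Celsius; CCF4 readout as the 460nm/530nm ratio gave AC50 values.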

[11] = molecular target: Cytochrome P450 3A4 (Homo sapiens) (UniProt P08684); experiment: qHTS Assay for Activators of Cytochrome P450 3A4 (AID 885; active = well fitted curve in the direction sought with a large enough effect; an effect the other way counts as inactive or inconclusive; note: nearly all actives have a fitted effect of over 65% in size); details: recombinant CYP3A4, Luciferin-PPXE luminescence, 60 min; series mostly up to 11.4 µM
In short: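 Activators are scored by enhanced luminescence from CYP3A4 conversion of luciferin-PPXE (25uM, equal to KM) to luciferin, after 60 min at RT with an NADPH-regenerating system.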

[12] = Confirmation and Secondary Assay for Modulators of Hemoglobin Beta Chain Splicing at IVS2 654 locus (AID 910; active = well fitted curve in the direction sought with a large enough effect; an effect the other way counts as inactive or inconclusive;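 note: per-well total GFP intensity by laser scanning cytometry after 2-day treatment; % of control where 0% means no effect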); details: HeLa EGFP-654 splicing reporter, GFP fluorescence, 48 h; series mostly up to 38.3 µM
In short: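 HeLa cells stably carrying EGFP interrupted by mutant beta-globin IVS2-654 intron (CMV-driven) were treated with compound for 2 days at 37C; corrected splicing was scored as total peak GFP intensity per well (488 nm excitation, 500-520 nm emission).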

[13] = Confirmation and Secondary Assay for Modulators of Hemoglobin Beta Chain Splicing at IVS2 705 locus (AID 930; active = well fitted curve in the direction sought with a large enough effect; an effect the other way counts as inactive or inconclusive;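 note: HeLa cells stably expressing the EGFP-705 splicing reporter; % of control where 0% means no effect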); details: HeLa EGFP-705 splicing reporter, GFP fluorescence, 48 h; series mostly up to 38.3 µM
In short: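 HeLa cells stably carrying EGFP interrupted by mutant beta-globin IVS2-705 intron (CMV-driven) were seeded at 500 cells/well, treated next day with compound for 2 days at 37C; corrected splicing restores EGFP, read as total peak GFP intensity per well.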

[14] = molecular target: Cytochrome P450 2D6 (Homo sapiens) (UniProt P10635); experiment: qHTS Assay for Inhibitors and Substrates of Cytochrome P450 2D6 (AID 891; active = well fitted curve in the direction sought with a large enough effect; an effect the other way counts as inactive or inconclusive; note: potency is the fitted concentration of half-maximal effect; nearly all actives have a fitted effect of over 60% in size); details: recombinant CYP2D6, luciferin-ME EGE luminescence; series mostly up to 11.4 µM
In short: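 Luminescent read-out of luciferin formed by 5 nM human CYP2D6 demethylating 30 uM Luciferin-ME EGE (Km level) over 60 min at room temperature after NADPH regeneration addition. Data normalized to full inhibition by 1.43 uM quinidine.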

Chain of Cytochrome P450 3A4 (Homo sapiens) (P08684 whole entry, looked up): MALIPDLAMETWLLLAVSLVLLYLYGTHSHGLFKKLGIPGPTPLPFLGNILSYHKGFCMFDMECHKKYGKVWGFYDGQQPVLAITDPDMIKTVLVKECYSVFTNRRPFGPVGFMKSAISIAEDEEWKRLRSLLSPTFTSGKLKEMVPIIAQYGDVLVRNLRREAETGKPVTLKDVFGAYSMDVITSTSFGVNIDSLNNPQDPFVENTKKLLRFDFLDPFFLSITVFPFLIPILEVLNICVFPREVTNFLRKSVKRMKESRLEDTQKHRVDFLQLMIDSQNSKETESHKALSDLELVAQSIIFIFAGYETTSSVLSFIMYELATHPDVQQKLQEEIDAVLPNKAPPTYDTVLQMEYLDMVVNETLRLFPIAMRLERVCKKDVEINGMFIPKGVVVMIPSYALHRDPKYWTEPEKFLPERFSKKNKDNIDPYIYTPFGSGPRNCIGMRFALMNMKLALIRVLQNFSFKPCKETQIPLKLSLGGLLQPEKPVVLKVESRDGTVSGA
Chain of Lysosomal acid glucosylceramidase (Homo sapiens) (P04062 whole entry, looked up): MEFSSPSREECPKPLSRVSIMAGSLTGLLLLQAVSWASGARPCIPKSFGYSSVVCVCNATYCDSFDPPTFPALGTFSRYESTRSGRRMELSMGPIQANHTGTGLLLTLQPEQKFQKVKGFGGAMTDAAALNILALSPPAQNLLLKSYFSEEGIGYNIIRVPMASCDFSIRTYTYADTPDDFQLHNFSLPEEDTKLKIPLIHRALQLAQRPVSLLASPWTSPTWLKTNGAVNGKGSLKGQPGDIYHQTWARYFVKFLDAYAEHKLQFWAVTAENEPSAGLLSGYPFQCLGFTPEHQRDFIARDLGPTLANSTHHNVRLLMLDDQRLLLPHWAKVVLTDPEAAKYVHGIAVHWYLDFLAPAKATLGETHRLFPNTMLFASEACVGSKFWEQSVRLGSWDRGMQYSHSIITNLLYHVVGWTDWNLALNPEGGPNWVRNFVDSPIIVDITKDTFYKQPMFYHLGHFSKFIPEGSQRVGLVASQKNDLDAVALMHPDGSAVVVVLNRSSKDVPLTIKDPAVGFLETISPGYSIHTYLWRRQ
Chain of 3',5'-cyclic-AMP phosphodiesterase 4B (Homo sapiens) (Q07343 whole entry, looked up): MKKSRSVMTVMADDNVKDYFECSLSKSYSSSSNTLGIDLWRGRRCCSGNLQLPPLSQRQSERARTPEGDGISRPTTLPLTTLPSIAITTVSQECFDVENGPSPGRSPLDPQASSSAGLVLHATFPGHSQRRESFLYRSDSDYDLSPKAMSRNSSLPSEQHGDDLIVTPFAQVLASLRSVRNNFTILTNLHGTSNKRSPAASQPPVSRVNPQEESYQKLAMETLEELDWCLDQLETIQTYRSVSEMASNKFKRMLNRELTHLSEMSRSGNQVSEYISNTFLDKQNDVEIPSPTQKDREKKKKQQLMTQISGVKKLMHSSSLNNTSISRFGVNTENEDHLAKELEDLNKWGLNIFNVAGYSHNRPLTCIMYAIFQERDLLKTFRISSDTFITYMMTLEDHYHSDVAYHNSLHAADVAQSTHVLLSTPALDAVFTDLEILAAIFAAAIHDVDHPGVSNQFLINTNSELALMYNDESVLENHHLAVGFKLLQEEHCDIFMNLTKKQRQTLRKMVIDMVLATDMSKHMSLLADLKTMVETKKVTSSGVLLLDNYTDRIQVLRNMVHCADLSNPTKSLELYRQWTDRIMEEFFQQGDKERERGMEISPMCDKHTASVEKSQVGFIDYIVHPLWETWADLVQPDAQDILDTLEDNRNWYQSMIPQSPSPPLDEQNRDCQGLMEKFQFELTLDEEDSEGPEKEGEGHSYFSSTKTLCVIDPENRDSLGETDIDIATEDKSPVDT
Chain of Cytochrome P450 1A2 (Homo sapiens) (P05177 whole entry, looked up): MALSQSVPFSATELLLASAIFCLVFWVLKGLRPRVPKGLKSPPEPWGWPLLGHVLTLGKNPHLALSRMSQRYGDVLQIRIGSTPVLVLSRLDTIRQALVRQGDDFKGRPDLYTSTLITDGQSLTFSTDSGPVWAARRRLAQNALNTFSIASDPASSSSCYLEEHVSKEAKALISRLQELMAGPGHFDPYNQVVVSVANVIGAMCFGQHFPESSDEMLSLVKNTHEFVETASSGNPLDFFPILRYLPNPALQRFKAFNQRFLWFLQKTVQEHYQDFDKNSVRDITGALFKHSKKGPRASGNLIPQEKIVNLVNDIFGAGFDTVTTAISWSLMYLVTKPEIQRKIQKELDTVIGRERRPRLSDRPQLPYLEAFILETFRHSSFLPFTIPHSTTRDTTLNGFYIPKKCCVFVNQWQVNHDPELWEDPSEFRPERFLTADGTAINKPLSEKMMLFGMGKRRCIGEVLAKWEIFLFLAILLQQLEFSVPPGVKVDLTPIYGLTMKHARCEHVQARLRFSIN
Chain of Glucocorticoid receptor (Homo sapiens) (P04150 whole entry, looked up, the tested form may be a part): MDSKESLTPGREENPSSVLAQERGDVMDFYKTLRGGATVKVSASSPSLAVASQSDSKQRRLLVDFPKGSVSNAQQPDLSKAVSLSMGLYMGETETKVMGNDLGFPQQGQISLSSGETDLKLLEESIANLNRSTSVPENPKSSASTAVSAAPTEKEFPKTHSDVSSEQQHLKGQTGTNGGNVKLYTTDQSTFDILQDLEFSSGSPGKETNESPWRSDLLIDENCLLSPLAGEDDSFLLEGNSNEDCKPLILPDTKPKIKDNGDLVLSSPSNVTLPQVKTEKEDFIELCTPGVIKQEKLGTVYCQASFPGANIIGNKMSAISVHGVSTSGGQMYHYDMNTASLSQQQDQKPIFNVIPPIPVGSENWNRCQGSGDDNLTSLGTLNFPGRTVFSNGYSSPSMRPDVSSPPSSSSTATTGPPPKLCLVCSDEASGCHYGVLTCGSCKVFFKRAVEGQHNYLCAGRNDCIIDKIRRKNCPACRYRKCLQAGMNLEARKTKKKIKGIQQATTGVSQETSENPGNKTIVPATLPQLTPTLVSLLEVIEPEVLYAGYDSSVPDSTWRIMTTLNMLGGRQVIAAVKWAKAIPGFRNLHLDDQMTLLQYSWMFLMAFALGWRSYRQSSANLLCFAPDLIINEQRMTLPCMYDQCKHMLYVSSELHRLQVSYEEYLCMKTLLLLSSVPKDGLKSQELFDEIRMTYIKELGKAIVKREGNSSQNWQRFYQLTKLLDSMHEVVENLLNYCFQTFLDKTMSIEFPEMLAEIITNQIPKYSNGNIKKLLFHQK
Chain of Cytochrome P450 2D6 (Homo sapiens) (P10635 whole entry, looked up): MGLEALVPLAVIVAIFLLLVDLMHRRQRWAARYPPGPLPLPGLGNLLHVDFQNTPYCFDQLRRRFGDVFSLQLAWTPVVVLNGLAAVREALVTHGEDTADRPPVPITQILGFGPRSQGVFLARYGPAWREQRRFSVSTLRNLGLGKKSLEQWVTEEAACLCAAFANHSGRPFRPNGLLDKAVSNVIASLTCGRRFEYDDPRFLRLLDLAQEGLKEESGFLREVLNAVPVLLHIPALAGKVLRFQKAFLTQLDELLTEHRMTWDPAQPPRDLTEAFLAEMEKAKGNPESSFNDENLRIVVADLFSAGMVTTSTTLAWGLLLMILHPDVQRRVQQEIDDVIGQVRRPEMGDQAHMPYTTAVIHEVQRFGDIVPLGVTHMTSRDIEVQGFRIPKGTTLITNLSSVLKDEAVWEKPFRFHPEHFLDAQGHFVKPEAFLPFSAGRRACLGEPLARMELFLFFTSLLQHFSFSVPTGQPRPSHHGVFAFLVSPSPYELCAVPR

Compound	Potency [1] [µM]	activity change, negative = inhibition [2] [%]	Potency [3]	activity change, negative = inhibition [4] [%]	activity, negative = inhibition [5] [%]	Potency [6] [µM]	Potency [7] [µM]	Potency [8]	Potency [9]	activation [10] [%]	activity change, negative = inhibition [3]	Potency [11]	outcome [12]	outcome [13]	Potency [14]
N[C@@H](Cc1c[nH]c2ccc([N+](=O)[O-])cc12)C(=O)O	> 11.4	-1.05	inactive	-4.18	3.4	> 46	> 9.22	inactive	inactive	-2.55	–	–	–	–	–
O=C1CCC(c2ccccc2)=NN1c1nc2ccccc2s1	> 11.4	-11.1	0.398 µM (active)	-3.68	-10.7	> 46	> 9.22	inactive	inactive	-16.7	–	–	–	–	–
C[C@@](N)(/C=C\c1ccccc1)C(=O)O	> 11.4	-1.95	inactive	12	-3.44	> 46	> 9.22	inactive	inactive	-2.86	–	–	–	–	–
CC1=N[C@@](C)(COC(=O)[C@]2(C)N[C@](C)(CO)CO2)COC1=O	> 11.4	0.84	–	9.08	6.3	> 46	> 9.22	inactive	inactive	5.98	6.9% [at 2.29 µM]	–	–	–	–
NS(=O)(=O)c1ccc(N=Nc2ccc(O)c(C(=O)O)c2)cc1	> 11.4	-0.844	inactive	-4.82	-2.97	> 46	> 9.22	inactive	inactive	12.3	–	–	–	–	–
CN(C)C(=O)c1ccc(-c2nc(Nc3ccc(F)cc3)c3ccccc3n2)cc1	> 11.4	-18.3	3.98 µM (active)	1.18	-8.08	> 46	> 46	inactive	–	14.9	–	inactive	inactive	inactive	–
Cc1cc(CN2CCCCC2)c(O)c(CN2CCCCC2)c1	> 11.4	25.8	–	-21.4	-1.32	> 46	> 9.22	inactive	inactive	2.92	-18.8% [at 2.29 µM]	–	–	–	–
O=C(O)C(Sc1ccc(Cl)cc1)Sc1ccc(Cl)cc1	> 11.4	0.225	–	-19.6	-29.3	> 46	> 9.22	inactive	inactive	-0.83	-27.8% [at 2.29 µM]	–	–	–	–
CCCCn1cnc2c(c(CC#N)nn2-c2ccccc2)c1=N	> 11.4	-12	1 µM (active)	-1.01	-0.662	> 46	> 9.22	inactive	–	–	–	–	–	–	0.398 µM (active)
CN(C)c1ccc(-c2nc(N3CCNCC3)c3ccccc3n2)cc1	> 11.4	-12.7	10 µM (active)	5.32	23.9	> 46	> 46	inactive	–	–	–	inactive	inactive	inactive	–
O=C(Cn1ccc(=O)[nH]c1=O)Nc1ccc(C(=O)O)c(O)c1	> 11.4	13.2	–	18.3	2.74	> 46	> 9.22	inactive	inactive	6.06	-16.5% [at 2.29 µM]	–	–	–	–
COc1ccc(-n2c(=O)c(C)nc3cnc(Oc4cccc(Cl)c4)nc32)cc1	> 11.4	-20.7	7.94 µM (active)	-1.69	-10.9	> 9.22	> 46	inactive	–	–	–	inactive	–	–	–
CN(C)Cc1ccc(O)c(CN(C)C)n1	> 11.4	1.16	inactive	4.31	0.249	> 46	> 9.22	inactive	inactive	2.88	–	–	–	–	–
Cc1c(NC(=O)Nc2c(Cl)cccc2Cl)c(=O)n(-c2ccccc2)n1C	> 11.4	4.18	inactive	-0.333	-1.35	> 46	> 9.22	inactive	inactive	-3.31	–	–	–	–	–
